Experimental data reported in the supplement of paper PMC12494721.
Where a name gives a salt, the structure may show the parent alone. Unmarked numbers belong to inactive results.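 Rule for the calls: for the amine columns active = adjusted P below 0.05 in both replicates with a change the same way and a mean fold change under 0.8 or over 1.25; inactive = the rest.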

test system: Ruminococcus gnavus DSM 108212; assay: fold change of 2-Phenylethylamine concentration vs plate DMSO controls (fold change (ratio)); higher = more amine produced, active = hit call of the paper (significant change in both replicates, either direction); conditions: incubation time: 27 h, anaerobic, 37 °C
In short: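 Amines were quantified by LC–triple-quadrupole MS in dynamic MRM mode against external calibration curves, with drift correction within each batch. The samples were whole anaerobic mGAM cultures of four gut bacterial strains, grown for 27 h at 37 °C in 80 µL wells and extracted with cold acetonitrile/methanol with 0.1% formic acid, then centrifuged. Values are reported as fold change over DMSO controls on the same plate. The mean of 2 biological replicates is given.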

Row | Structure (SMILES) | fold change of 2-Phenylethylamine concentration
1 | CC(=O)[C@H]1CC[C@H]2[C@@H]3CC=C4C[C@@H](O)CC[C@]4(C)[C@H]3CC[C@]12C [Pregnenolone] (20 µM) | 1
2 | CC(C(=O)O)c1ccc(N2Cc3ccccc3C2=O)cc1 (stereo not given) [Indoprofen] (20 µM) | 1.11
3 | Cc1cc(O)c(C(=O)N[C@@H](C(=O)N[C@@H]2C(=O)N3C(C(=O)O)=C(CSc4nnnn4C)CS[C@H]23)c2ccc(O)cc2)cn1 [Cefpiramide] (20 µM) | 0.0464 (active)
4 | CC(C)=CCC1C(=O)N(c2ccccc2)N(c2ccccc2)C1=O [Feprazone] (20 µM) | 1.03
5 | COC(=O)C1=C(C)NC(C)=C(C(=O)OCCN(C)Cc2ccccc2)C1c1cccc([N+](=O)[O-])c1 (stereo not given) [Nicardipine hydrochloride] (20 µM) | 0.858
6 | COCCOC(=O)C1=C(C)NC(C)=C(C(=O)OC(C)C)C1c1cccc([N+](=O)[O-])c1 (stereo not given) [Nimodipine] (20 µM) | 0.903
7 | NS(=O)(=O)c1cc2c(cc1Cl)N=CNS2(=O)=O [Chlorothiazide] (20 µM) | 1.01
8 | CC(Oc1ccccc1)C(=O)N[C@@H]1C(=O)N2[C@@H]1SC(C)(C)[C@@H]2C(=O)O (stereo not given in full) [Phenethicillin potassium salt] (20 µM) | 0.0417 (active)
9 | Cc1ccc(N(CC2=NCCN2)c2cccc(O)c2)cc1 [Phentolamine hydrochloride] (20 µM) | 1.01
10 | CC1(C)O[C@@H]2C[C@H]3[C@@H]4C[C@H](F)C5=CC(=O)CC[C@]5(C)[C@H]4[C@@H](O)C[C@]3(C)[C@]2(C(=O)CO)O1 [Flurandrenolide] (20 µM) | 1.33
11 | NS(=O)(=O)c1cc2c(cc1C(F)(F)F)NCNS2(=O)=O [Hydroflumethiazide] (20 µM) | 0.935
12 | Nc1nc(/C(=C/CC(=O)O)C(=O)N[C@@H]2C(=O)N3C(C(=O)O)=CCS[C@H]23)cs1 [Ceftibuten] (20 µM) | 1.06
13 | O=C(O)Cc1ccc(-c2ccccc2)cc1 [Felbinac] (20 µM) | 1.01
14 | Nc1nnc(-c2cccc(Cl)c2Cl)c(N)n1 [Lamotrigine] (20 µM) | 1.06
15 | Nc1nc(=O)c2nc(CNc3ccc(C(=O)N[C@@H](CCC(=O)O)C(=O)O)cc3)cnc2[nH]1 [Folic acid] (20 µM) | 0.928
16 | Nc1ccc(S(=O)(=O)NC(=O)c2ccccc2)cc1 [Sulfabenzamide] (20 µM) | 1.09
17 | CCC(=O)O[C@]1(C(=O)SCF)[C@H](C)C[C@H]2[C@@H]3C[C@H](F)C4=CC(=O)C=C[C@]4(C)[C@@]3(F)[C@@H](O)C[C@@]21C [Fluticasone propionate] (20 µM) | 0.931
18 | CCOC(=O)[C@H](CCc1ccccc1)N[C@@H](C)C(=O)N1[C@H](C(=O)O)C[C@@H]2CCC[C@@H]21 [Ramipril] (20 µM) | 0.911
19 | CO/N=C(\C(=O)N[C@@H]1C(=O)N2C(C(=O)OCOC(=O)C(C)(C)C)=C(/C=C\c3scnc3C)CS[C@H]12)c1csc(N)n1 [Cefditoren Pivoxil] (20 µM) | 1.01
20 | NC[C@H]1O[C@H](O[C@H]2[C@H](O[C@@H]3O[C@H](CO)[C@@H](O)[C@H]3O)[C@@H](O)[C@H](N)C[C@@H]2N)[C@H](N)[C@@H](O)[C@@H]1O [Ribostamycin sulfate salt] (20 µM) | 1.03

Row | Structure (SMILES) | fold change of 2-Phenylethylamine concentration
21 | Brc1c(NC2=NCCN2)ccc2nccnc12 [Brimonidine L-tartrate] (20 µM) | 1.05
22 | O=c1[nH]cnc2c1ncn2[C@H]1CC[C@@H](CO)O1 [Didanosine] (20 µM) | 1.16
23 | NS(=O)(=O)Cc1noc2ccccc12 [Zonisamide] (20 µM) | 0.806
24 | CN(C)CCC(c1ccc(Cl)cc1)c1ccccn1 (stereo not given) [Chlorpheniramine maleate] (20 µM) | 1.02
25 | OCC(O)CN1CCN(c2ccccc2)CC1 (stereo not given) [Dropropizine] (20 µM) | 1.05
26 | CC(=O)[C@H]1CC[C@H]2[C@@H]3CCC4=CC(=O)CC[C@]4(C)[C@H]3CC[C@]12C [Progesterone] (20 µM) | 0.95
27 | CC(C)(C)NC(=O)[C@@H]1CN(Cc2cccnc2)CCN1C[C@@H](O)C[C@@H](Cc1ccccc1)C(=O)N[C@H]1c2ccccc2C[C@H]1O [Indinavir sulfate] (20 µM) | 1.02
28 | c1ccc2c(c1)CCCC2C1=NCCN1 (stereo not given) [Tetrahydrozoline hydrochloride] (20 µM) | 1.01
29 | O=[N+]([O-])c1ccc(O)c2ncccc12 [Nitroxoline] (20 µM) | 0.766
30 | COCC(=O)O[C@]1(CCN(C)CCCc2nc3ccccc3[nH]2)CCc2cc(F)ccc2[C@@H]1C(C)C [Mibefradil hydrochloride] (20 µM) | 0.908
31 | Nc1nc(Cl)nc2c1ncn2[C@H]1C[C@H](O)[C@@H](CO)O1 [Cladribine] (20 µM) | 0.957
32 | CN(CCOc1ccc(CC2SC(=O)NC2=O)cc1)c1ccccn1 (stereo not given) [Rosiglitazone hydrochloride] (20 µM) | 1.12
33 | C[C@@H](O)[C@H]1C(=O)N2C(C(=O)O)=C(S[C@@H]3CN[C@H](C(=O)N(C)C)C3)[C@H](C)[C@H]12 [Meropenem] (20 µM) | 0.0459 (active)
34 | CNCCC=C1c2ccccc2C=Cc2ccccc21 [Norcyclobenzaprine] (20 µM) | 0.935
35 | CCCCS(=O)(=O)N[C@@H](Cc1ccc(OCCCCC2CCNCC2)cc1)C(=O)O [Tirofiban hydrochloride] (20 µM) | 1.02
36 | OC[C@H]1O[C@@H](n2cnc3cncnc32)[C@H](O)[C@@H]1O [Nebularine] (20 µM) | 0.946
37 | CC1(C)S[C@@H]2[C@H](NC(=O)[C@H](N)c3ccccc3)C(=O)N2[C@H]1C(=O)O [Ampicillin trihydrate] (20 µM) | 0.0431 (active)
38 | Oc1ncnc2[nH]ncc12 [Allopurinol] (20 µM) | 1.02
39 | CC(C)(C)c1ccc(C(=O)CCCN2CCC(OC(c3ccccc3)c3ccccc3)CC2)cc1 [Ebastine] (20 µM) | 1.02
40 | CCOC(N)=O [Urethane] (20 µM) | 0.926
